Screening results (PubChem BioAssay)
Tau FP inhib: qHTS for Inhibitors of Tau Fibril Formation, Fluorescence Polarization | K18 P301L tau heparin fibrillization, Alexa594 FP, 6 h | Potency, µM (series often up to 57.7 µM), usual class: inhibitors | hit rate 0.39% among 280,000 | AID 1468, 2008; note: nearly all actives have a fitted effect of over 55% in size
Target sequence (P10636 561-689 P618L limits assumed): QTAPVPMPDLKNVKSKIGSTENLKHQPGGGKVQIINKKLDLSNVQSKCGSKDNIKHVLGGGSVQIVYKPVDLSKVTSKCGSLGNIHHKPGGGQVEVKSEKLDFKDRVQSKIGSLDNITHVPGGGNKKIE
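FP of Alexa 594-tau after heparin (20 uM) induction. Substrate: human K18 P301L, 15 uM unlabeled, 0.24 uM labeled. Buffer 100 mM sodium acetate pH 7. 6 hr, 37 C.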
PNC inhibitor: High Content Assay for Compounds that inhibit the Assembly of the Perinucleolar Compartment | PC3M PTB-GFP, PNC prevalence imaging, 16 h; stronger effect = lower value | activity change (PNC), negative = inhibition, % at 10 µM | hit rate 3.1% among 140,000 | AID 2417, 2010;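 active = readout at or below -70, meaning at least 70% loss of cells showing the perinucleolar compartment, a nuclear body marking cancer cells; inconclusive = readout between -30 and a set limit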
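Compounds are pinned in duplicate onto adhered PC3M cells stably expressing GFP-tagged PTB and incubated 16 h at 37 C. Cells are then fixed, nuclei stained with Hoechst, and PNC-positive cells counted.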
Tau ThT inhib: qHTS for Inhibitors of Tau Fibril Formation, Thioflavin T Binding; recombinant tau K18 P301L, heparin-induced fibrillization, ThT fluorescence; hit rate 2.1% among 270,000; Microtubule-associated protein tau (Homo sapiens), P10636; Potency, µM (titrated, usually from 57.4 µM), actives largely listed as inhibitors; note: nearly all actives have a fitted effect of over 55% in size
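Fibril formation assay: tau K18 P301L at 15 uM with trace Alexa 594 label, heparin inducer 20 uM, pH 7 sodium acetate buffer, 37 C for 6 hr; endpoint ThT signal.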
TRb-SRC2 inh: qHTS for Inhibitors of the Interaction of Thyroid Hormone Receptor and Steroid Receptor Coregulator 2; TRbeta-SRC2 peptide binding, fluorescence polarization; receptor liganded with 1 µM T3; Potency, µM (highest dose often 106 µM), actives largely listed as inhibitors; hit rate 0.065% among 280,000; AID 1469, 2008; note: nearly all actives have a fitted effect of over 50% in size
Target sequence (P10828 whole entry, looked up): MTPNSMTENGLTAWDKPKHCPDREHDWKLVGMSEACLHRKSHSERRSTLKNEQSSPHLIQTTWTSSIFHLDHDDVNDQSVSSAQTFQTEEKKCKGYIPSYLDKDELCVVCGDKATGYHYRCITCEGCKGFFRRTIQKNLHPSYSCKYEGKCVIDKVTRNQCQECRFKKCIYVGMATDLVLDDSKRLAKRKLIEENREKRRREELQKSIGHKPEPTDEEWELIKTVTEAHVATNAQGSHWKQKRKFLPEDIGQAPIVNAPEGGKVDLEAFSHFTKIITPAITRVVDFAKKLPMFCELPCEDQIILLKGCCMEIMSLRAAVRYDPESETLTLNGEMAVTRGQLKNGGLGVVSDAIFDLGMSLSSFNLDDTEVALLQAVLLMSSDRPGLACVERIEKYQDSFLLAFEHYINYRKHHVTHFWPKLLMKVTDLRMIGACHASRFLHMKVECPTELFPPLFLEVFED
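Compounds were added to 0.6 uM TRb ligand-binding domain and 20 nM Texas Red-labeled SRC2 peptide in Tris buffer containing 1 uM T3, incubated 5 hr at ambient temperature, then read by fluorescence polarization.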
Tau fluor counter: Counterscreen qHTS for Inhibitors of Tau Fibril Formation, Fluorescence Polarization; hit rate 0.93% among 280,000; tau K18 P301L Alexa594 fluorescence, heparin fibrillization; AID 1463, 2008; Potency, µM (doses to about 57.7 µM); note: nearly all actives have a fitted effect of over 55% in size
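Human tau K18 P301L (15 uM unlabeled, 0.24 uM Alexa 594-labeled) in 100 mM sodium acetate pH 7 with 20 uM heparin, 6 hr at 37 C. ThT 30 uM added, 1 hr ambient; Alexa 594 FP and total fluorescence read at 555/632 nm.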
TR SRC2 fluor cs: Total Fluorescence Counterscreen for Inhibitors of the Interaction of Thyroid Hormone Receptor and Steroid Receptor Coregulator 2; TRb/SRC2 Texas Red total fluorescence interference; Potency, µM (titrated, usually from 106 µM); hit rate 0.29% among 280,000; active = well fitted curve in either direction with a large enough effect; inconclusive = small, poorly fitted or top-dose-only effect
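Flags fluorescent or light-absorbing compounds by total fluorescence, S + 2P, at 555 nm excitation and 632 nm emission. Mixture: 20 nM Texas Red SRC2 peptide, 0.6 uM human TRb LBD, 1 uM T3, 5% DMSO; compound exposure 5 h at ambient temperature.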
Large screens that a line does not name were inactive; [ ] = another dose, or the depositor's remark. Compounds with a hit are over-represented: about 4.6% of the library has one in this group of screens. Unless noted, calls come from the whole dose curve; as a rule, active = well fitted curve in the direction sought with a large enough effect; inconclusive = small, poorly fitted or top-dose-only effect, or another doubt; inactive = no such curve, though single readings can be large; an effect the other way counts as inactive or inconclusive.

COc1ccc(Nc2nc(-c3ccc(C)cc3)nc3ccccc23)c(OC)c1	Tau ThT inhib inconclusive, Tau fluor counter 7.9µM[quencher] (no result: PNC inhibitor)
C(=N\N1CCN(Cc2ccccc2)CC1)/c1ccccc1	none (no result: PNC inhibitor, Tau ThT inhib)
CCC(C)n1c(SCc2ccc([N+](=O)[O-])cc2)nc2ccsc2c1=O (stereo not drawn)	PNC inhibitor -119.3
COc1cc(C2C(C#N)=C(N)Oc3cc4c(cc32)OCO4)cc(OC)c1OC (stereo not drawn)	none (no result: PNC inhibitor)
CCOC(=O)C1CCN(C(=O)COc2ccc(Br)cc2)CC1	PNC inhibitor -96.9
CCOc1ccccc1-c1nc(-c2ccc(-c3ccccc3)nc2OCC)no1	none (no result: PNC inhibitor)
c1ccc2c(c1)[nH]c1c(N3CCOCC3)ncnc12	PNC inhibitor -119
COc1ccc(CCC(=O)Nc2cccc(Cl)c2)cc1	PNC inhibitor -82.7
Cc1ccc(Sc2ccc(/C=C3/C(=O)NN(c4ccccc4)C3=O)o2)cc1	Tau ThT inhib 13µM, Tau fluor counter inconclusive (no result: PNC inhibitor)
Cc1ccc2nc(-c3ccc(NC(=O)CN4C(=O)NC(C)(c5ccc(OC(F)F)cc5)C4=O)cc3)sc2c1 (stereo not drawn)	none
COc1ccc(NC(=O)c2nnn(Cc3nc(-c4cc(OC)c(OC)c(OC)c4)oc3C)c2C)cc1Cl	TR SRC2 fluor cs 0.0089µM[quencher] (no result: PNC inhibitor)
CC(C)Oc1ccc(C(CC(=O)O)NC(=O)C2CCCCC2)cc1 (stereo not drawn)	none
Oc1ccc2ccccc2c1C=Nc1ccc(N2CCOCC2)cc1	Tau ThT inhib 5µM, Tau fluor counter inconclusive
Cc1ccc(-n2nnnc2C(Cl)(Cl)c2nnnn2-c2ccc(C)cc2)cc1	Tau FP inhib 16µM, Tau ThT inhib 8.9µM
COc1ccccc1C(=O)Nc1cc(Cl)ccc1O	none
CCOC(=O)C1CCN(C(=O)COc2cccc(C)c2)CC1	PNC inhibitor -84.8
Cc1cnc(C(=O)Nc2ccc(F)cc2)cn1	none
O=C(Nc1ccc2c(c1)OCCO2)NC1CCCCC1	PNC inhibitor inconclusive
N#CC1(C#N)C(c2ccccc2)OC23CCCCC2C1(C#N)C(=N)O3 (stereo not drawn)	TRb-SRC2 inh 45µM, TR SRC2 fluor cs inconclusive
Cc1cn2c(=O)cc(COC(=O)c3ccc(NC(=O)COc4ccc(C)c(C)c4)cc3)nc2s1	none (no result: PNC inhibitor)
COc1cc(OC)cc(-c2n[nH]c(=S)n2-c2ccc3c(c2)OCO3)c1	PNC inhibitor -104.1
CC(C)c1nc(N2CCCC2)c(C#N)c2c1CCCC2	none
Cc1ccc(NS(=O)(=O)c2cc([N+](=O)[O-])ccc2NNC(=S)Nc2cccc(Cl)c2)c(C)c1	Tau FP inhib inconclusive, Tau ThT inhib 10µM, Tau fluor counter 7.9µM[quencher], TR SRC2 fluor cs inconclusive
COc1ccc(/C=c2/sc3n(c2=O)NC2(c4ccccc4)N(C)C(=O)N(C)C2(c2ccccc2)N=3)cc1 (stereo not drawn)	PNC inhibitor inconclusive
NNC(=O)c1sc(-c2ccccc2)cc1N	Tau ThT inhib inconclusive (no result: PNC inhibitor)
CCC(C)OC(=O)c1cc(C)nc2c(Br)cc(Br)cc12 (stereo not drawn)	PNC inhibitor -100
O=C1/C(=C/c2cccnc2)CC/C1=C\c1cccnc1	Tau ThT inhib inconclusive (no result: PNC inhibitor)
Cc1cc(C)c(-c2c(O)c3cccc4c3n(c2=O)CCC4)c(C)c1	PNC inhibitor -100.0
CCOC(CCn1c(SCc2cccc([N+](=O)[O-])c2)nc2ccccc2c1=O)OCC	none
COc1cccc(N=CC2=C(O)CC(C)(C)CC2=O)c1	PNC inhibitor -113
COc1ccc(C2=C/C(=C\c3ccc(OC(C)=O)cc3)C(=O)O2)cc1	Tau ThT inhib inconclusive (no result: PNC inhibitor)
N#C/C(=C\c1c[nH]c2ccccc12)C(=O)c1ccc(O)c(O)c1	Tau ThT inhib 10µM, Tau fluor counter 16µM[quencher] (no result: PNC inhibitor)
O=C(Nc1ccccc1)Nc1ncc([N+](=O)[O-])s1	Tau ThT inhib 18µM, Tau fluor counter inconclusive (no result: PNC inhibitor)
NNC(=O)COc1cccc(C(F)(F)F)c1	none (no result: PNC inhibitor)
O=C1c2cccc(OCc3ccc(F)cc3)c2CCN1Cc1ccccc1	PNC inhibitor -82
